Compounds with a hit are over-represented: about 0.5% of the library has one in this group of screens.
AddAB inh = growth inhibition of E. coli expressing H. pylori AddAB, primary screen, AddAB inhibitor project, absorbance. AID 435030, 2010. actives 0.29% (n = 330,000). inhibition, % at 11.9 µM; in the data active = inhibition above about 12%;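 also: 0% = vehicle wells of infected cells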
Tat export inh = E. coli Tat export inhibitors, primary screen, MC4100, TorA-mCherry reporter, fluorescence, single point; inhibition, % at 10 µM; actives 0.036% (n = 340,000); AID 488895, 2010;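 active = mean replicate inhibition at least 50% and at least half of replicates individually reaching 50%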;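 also: exported cargo escapes ClpAP degradation while cytoplasmic cargo is degraded and loses fluorescence; 0% = median of neutral control wells and 100% = median of NaSCN control wells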
E coli growth-1 = E. coli growth inhibition, primary screen, OD600; OD600 absorbance (test concentration not listed); AID 1053175, 2014; Escherichia coli growth, 23 h; stronger effect = lower value; actives 0.21% (n = 330,000);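 active = OD600 absorbance below the run mean of sample wells minus 3.6 SD, in any replicate, cut at about 0.56 in these data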
phage Ecoli inh = growth loss of phage-infected E. coli, primary screen, RecBCD inhibitor project, absorbance, with phage, HTS; AID 651602, 2012; inhibition, % at 11.9 µM; actives 0.26% (n = 360,000); in the data active = inhibition above about 11%
E coli growth-2 = E. coli V3065 growth inhibition, primary screen, counter-screen for AddAB inhibitor project, absorbance, OD600. actives 0.27% (n = 330,000). inhibition, % at 11.9 µM. 18 h;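 active = inhibition above the campaign's mean inhibition across all tested compounds plus 3 SD, cut at about 9.9% in these data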;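 also: uninfected addAB+ strain grown without phage in ampicillin broth; 0% = DMSO wells and 100% = ciprofloxacin 0.95 µg/ml wells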
AddAB confirm = growth loss of phage-infected E. coli expressing H. pylori AddAB, confirmation, AddAB inhibitor project, absorbance, E. coli V3065, T4 phage, triplicate; shares compounds with AddAB inh; OD; T4 phage with gene 2 nonsense mutations; inhibition, % at 11.9 µM; actives 64% (n = 880); AID 488942, 2010;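 active = mean inhibition above a set limit taken from the earlier primary screen, cut at about 13% in these data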;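 also: higher means less bacterial growth since AddAB block lets phage replicate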
RecBCD counter = growth loss of RecBCD+ E. coli with mutant T4 phage, counter-screen for AddAB inhibitor project, absorbance, V66 E. coli; shares compounds with AddAB inh; inhibition, % at 11.9 µM; actives 73% (n = 880); OD growth;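 active = mean inhibition above the mean of solvent-only control wells plus 3 SD, cut at about 4% in these data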;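 also: optical density read after an 18 h incubation at 37 °C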
bact viab count = bacterial viability inhibition counter-screen, confirmation, counter-screen for AddAB inhibitor project, absorbance. shares compounds with AddAB inh. actives 35% (n = 880). inhibition, % at 11.9 µM. absorbance (AddAB counterscreen); in the data active = inhibition above about 25%
The depositor's hits bear a star; . = not tested or not shown.

SMILES	AddAB inh	Tat export inh	E coli growth-1	phage Ecoli inh	E coli growth-2	AddAB confirm	RecBCD counter	bact viab count
CCC[C@@H](CN1CCC[C@H]1CN1C(N)=NC[C@H]1CC(C)C)N1C[C@@H]([C@H](C)CC)N(CCCC2CCCC2)C1=N	3.0	-0.7	0.432*	4.2	4.8	.	.	.
COc1ccc(-c2nc(Cn3c(SCc4cccc(F)c4)nc4ccncc43)c(C)o2)cc1OC	96.1*	6.5	0.725	0.0	82.5*	-3.0	-0.9	-2.0
Fc1ccccc1-n1cn[nH]c1=S	95.1*	3.9	0.646	2.5	53.1*	1.2	-1.2	-1.3
Cc1ccc(-c2noc(N=O)c2NO)cc1	24.0*	-14.6	0.613	4.9	18.9*	33.1*	7.9*	31.2*
C#CCNC(=O)C1=CC(c2ccc(C(F)(F)F)cc2)C(CCCO)C(OCC)O1 (stereo not drawn)	.	.	0.66	.	.	.	.	.
CC1CN(C(C)CO)C(=O)c2cc(NS(=O)(=O)c3ccccc3)ccc2OC1CN(C)S(=O)(=O)c1cccs1 (stereo not drawn)	.	.	0.693	.	.	.	.	.
Cc1ccc(S(=O)(=O)NN=Cc2ccc(C)o2)cc1	.	.	0.691	.	.	.	.	.
Cc1ccc(C(=O)N/N=C/c2ccc(-c3ccccc3[N+](=O)[O-])o2)cn1	0.7	-3.5	.	1.4	-0.9	.	.	.
CCn1cc(C(=O)NCC(C)C)c(=O)c2cc(F)c(N3CCN(C(=O)c4ccco4)CC3)cc21	3.6	6.8	0.575	1.8	2.5	.	.	.
CCOc1cc(C=C2C(=O)ON=C2C)ccc1OCc1ccccc1	.	.	0.663	.	.	.	.	.
C/C(=N\Nc1nc2ccccc2[nH]1)c1ccccn1	27.0*	-8.3	.	26.6*	27.1*	24.8*	14.2*	9.4
CN1CC2C3C(=O)N(Cc4ccccc4)C(=O)C3[C@](C)(C1=O)N2C(=O)c1ccc(Cl)cc1 (stereo partly drawn)	.	.	0.667	.	.	.	.	.
CC(=O)NC(c1cccs1)c1cc(F)c2cccnc2c1O (stereo not drawn)	0.7	1.8	0.661	6.6	-2.7	.	.	.
Clc1ccc2[nH]c3c(c2c1)CCc1cn[nH]c1-3	1.3	3.0	0.562*	2.1	-0.9	.	.	.
CN(C)C=CC(=O)Oc1ccc(Cl)cc1Cl	.	.	0.672	.	.	.	.	.
CC[n+]1c(C)sc2c3ccsc3ccc21	-1.1	8.0	0.673	3.9	1.3	.	.	.
COc1ccccc1NS(=O)(=O)c1cccc(C(=O)NN=Cc2ccc([N+](=O)[O-])o2)c1	.	.	0.626	.	.	.	.	.
Cc1sc2ncnc(N/N=C/c3cccc(O)c3)c2c1C	0.6	1.9	.	1.6	1.0	.	.	.
CCn1cc(C(=O)O)c(=O)c2cnc(N3CCN(C(=S)Nc4ccccc4C(F)(F)F)CC3)nc21	98.0*	3.3	0.536	5.9	94.5*	48.7*	2.1	23.1
CC1CN(C(C)CO)C(=O)Cc2cc(NC(=O)Nc3ccccc3)ccc2OC1CN(C)C(=O)Nc1ccc2c(c1)OCO2 (stereo not drawn)	.	.	0.603	.	.	.	.	.
Cc1cc(NC(=O)c2cc(C)on2)no1	-0.9	-14.6	0.724	1.2	-0.2	.	.	.
O=C(NC1CC1)C1=CC(c2c[nH]c3ccccc23)CC(OCc2ccc(CO)cc2)O1 (stereo not drawn)	.	.	0.688	.	.	.	.	.
Cc1cc([N+](=O)[O-])ccc1NC(=O)C=Cc1cccs1	.	.	0.651	.	.	.	.	.
CC1CN(C(C)CO)C(=O)c2cccc(NC(=O)C3CC3)c2OC1CN(C)CC1CCCCC1 (stereo not drawn)	.	.	0.679	.	.	.	.	.
CCn1cc(C(=O)O)c(=O)c2cnc(N3CCN(C(=S)Nc4ccc(F)cc4)CC3)nc21	18.1*	.	0.602	-2.8	24.9*	24.5*	1.0	10.2
SMILES	AddAB inh	Tat export inh	E coli growth-1	phage Ecoli inh	E coli growth-2	AddAB confirm	RecBCD counter	bact viab count
CC(C)C[C@@]12C(=O)N(c3cccc(Br)c3)C(=O)N1C(c1ccc(Cl)cc1)C1C(=O)N(C3CCCCC3)C(=O)C12 (stereo partly drawn)	.	.	0.73	.	.	.	.	.
CCCCC1CC1C(NC(=O)c1ccco1)c1ccc(C(=O)OC)cc1 (stereo not drawn)	.	.	0.702	.	.	.	.	.
COc1ccccc1NC(=O)c1ccc([N+](=O)[O-])o1	30.3*	.	0.494*	9.3	23.9*	98.0*	13.5*	43.2*
CCCNC(=O)Cn1c(=O)oc2cc(S(=O)(=O)N3CCCC3)ccc21	54.9*	0.2	0.757	-1.5	37.5*	-1.6	-0.6	-3.7
COc1ccc([N+](=O)[O-])cc1NC(=O)C(C)OC(=O)C1CCCC1 (stereo not drawn)	0.1	-1.6	0.655	-0.1	1.1	.	.	.
Cc1ccc(-c2nn(-c3ccccc3)cc2CO)cc1	-0.1	12.1	0.658	1.4	1.4	.	.	.
O=[N+]([O-])c1ccc(/C=N/NS(=O)(=O)c2ccc(Cl)cc2)o1	95.8*	5.0	.	7.9	22.3*	101.3*	7.7*	42.7*
CCCCCC(=O)NCc1c(C(F)(F)F)nn(C)c1N1CCOCC1	97.6*	0.4	0.715	0.5	96.8*	-3.2	0.8	-0.4
CC(C)CC(=O)NC(c1cccs1)c1ccc2cccnc2c1O (stereo not drawn)	25.8*	-4.3	0.586	.	35.3*	25.6*	22.6*	21.1
FC(F)(F)c1cc(C(F)(F)F)c2ccc(N3CCN(c4ccc(Cl)cc4)CC3)nc2n1	1.5	-8.0	0.746	1.2	0.8	.	.	.
c1ccc2nc(-c3ccc(N4CCOCC4)cc3)ccc2c1	40.0*	-1.1	0.676	3.8	43.3*	-3.7	-0.6	-3.6
CC(O)CCC(C)OC1OC(C)C(O)CC1O (stereo not drawn)	.	.	0.667	.	.	.	.	.
O=C(CCN1CCN(c2ccccc2)CC1)N/N=C/c1ccc([N+](=O)[O-])o1	26.4*	6.9	.	7.0	6.9	78.1*	3.7	7.2
CCC(C)C1CNC(=O)C(=O)N1CCCc1cc(OC)c(OC)c(OC)c1 (stereo not drawn)	.	.	0.673	.	.	.	.	.
COc1cc(CNC(=O)c2ccc3oc(C(C)C)nc3c2)cc(OC)c1	14.0*	-24.6	0.607	10.8	9.3	6.8	6.4*	3.9
CCCC(=O)NC(c1ccc(C)cc1)c1ccc2cccnc2c1O (stereo not drawn)	23.8*	-1.2	.	.	33.7*	28.1*	26.2*	24.4
